Source: PubChem BioAssay (NCATS)
Records with an inconclusive call do not appear. Unless noted, calls come from the whole dose curve; as a rule, active = well fitted curve in either direction with a large enough effect (not every such curve was filed as active); inconclusive = small, poorly fitted or top-dose-only effect, or another doubt; inactive = flat fitted curve, though single readings scatter.

System: not listed separately
Assay: Stat Signaling Pathway (AID 446);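 note: ME-180 cervical cancer cells given 40 pM IL-6 alongside compound; SIE-controlled beta-lactamase reporter measured as 460/530 nm FRET emission ratio; % is set by controls: 0 for no effect and ±100 for the full control effect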
Conditions: ME-180 SIE beta-lactamase reporter, IL-6 stimulated, 5 h; at 7.69 µM (top of the series) unless noted
How it was run: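 Reporter line: ME-180 cervical carcinoma, SIE-beta-lactamase. Treatment: compound with 40 pM IL-6, 5 hrs, 37 C, in low-serum OPTI-MEM with 10 mM HEPES pH 7.3. Detection: 460/530 nm fluorescence.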

activity, negative = inhibition, inactive:
Cc1noc(C)c1-c1nc(N2CCOCC2)c2ccccc2n1 19.8%
Cc1noc(C)c1C(=O)N1CCC2(CCCN(C(=O)Nc3ccccc3)C2)CC1 -8.55%
CNc1nc(-c2ccccc2C(F)(F)F)nc2ccccc12 3.95%
COc1ccc(Oc2ncc3nc(-c4ccc(F)cc4)c(=O)n(C)c3n2)cc1 12.3%
O=C(Nc1cccc(F)c1)N1CC2(CCN(C(=O)c3cccc(F)c3)CC2)C1 -4.12%
O=C(c1ccncc1)N1CCC2(CCN(Cc3ccccc3)CC2)CC1 -6.01%
Cc1cnc(CNc2ncnc3ccc(-c4ccccc4CN(C)C)cc23)cn1 11.7%
CC(=O)N1CCC[C@@]2(CCN(C(=O)Nc3cccc(C#N)c3)C2)C1 7.98%
COCC(=O)N1CCC2(CCN(Cc3ccc(C#N)cc3)CC2)CC1 -0.16%
Cn1cccc1C(=O)N1CCC2(CCCN(Cc3ccncc3)C2)CC1 7.75%
CC(=O)N1CCC[C@@]2(CCN(Cc3nccs3)C2)C1 4.24%
CS(=O)(=O)Nc1cccc(-c2nc(NCCN3CCOCC3)c3ccccc3n2)c1 -7.39%
Cc1nc2cnc(N3CCNCC3)nc2n(CCC#N)c1=O -12.7%
CNc1ncnc2ccc(-c3cccc(NS(C)(=O)=O)c3)cc12 -3.45%
N#Cc1cccc(NC(=O)N2CC[C@@]3(CCCN(C(=O)c4ccco4)C3)C2)c1 -1.84%
FC(F)(F)c1ccccc1-c1nccc(NCc2ccccc2)n1 -13.7%
O=C(c1csnn1)N1CCC2(CCN(Cc3ccccc3)CC2)CC1 -0.255%
Cc1cnc(CNc2nc(-c3ccc(N(C)C)cc3)nc3ccccc23)cn1 7.71%
O=C(c1ccncc1)N1CCC2(CC1)CCN(c1ccncc1)CC2 5.08%
CC(=O)NCCNc1ncncc1-c1ccccc1C(F)(F)F 6.6%
O=C(c1ccco1)N1CCC[C@@]2(CCN(c3ccccn3)C2)C1 -0.822%
O=C(Nc1cccc(F)c1)N1CC2(CCN(C(=O)c3cnccn3)CC2)C1 -2.15%
O=C(c1ccncc1)N1CCC2(CCN(Cc3nccs3)CC2)CC1 4.96%
Cc1noc(C)c1C(=O)N1CCC2(CC1)CN(c1ccccn1)C2 3.57%
Cc1cnc(CNc2cc(-c3ccoc3)ncn2)cn1 -9.44%
COCCNc1nc(-c2ccccc2C)nc2ccccc12 5.05%
O=C(c1ccco1)N1CCC[C@@]2(CCN(C(c3ccccc3)c3ccccc3)C2)C1 3.09%
COc1ccc(C(=O)N2CCC[C@@]3(CCN(C(=O)NC(C)C)C3)C2)cc1 -9.21%
O=C(c1cc(C(F)(F)F)cc(C(F)(F)F)c1)N1CCC2(CC1)CN(c1ccncc1)C2 3.13%
Cn1cccc1C(=O)N1CCC2(CCCN(c3ccncc3)C2)CC1 0.921%
COc1ccc(NC(=O)N2CC3(CCN(C(=O)c4csnn4)CC3)C2)cc1 -2.12%
COc1ccc2[nH]cc(CCNc3ccnc(-c4cccc(NS(C)(=O)=O)c4)n3)c2c1 -27.4%
O=C(c1ccncc1)N1CCC[C@@]2(CCN(Cc3ccncc3)C2)C1 -6.44%
COc1ccc(CNc2cc(-c3ccccc3CN(C)C)ncn2)c(OC)c1 10.5%
O=C(c1ccncc1)N1CCC2(CC1)CCN(c1ccc(-c3ccccc3)cc1)CC2 -9.73%
COc1ccc(CNc2nc(-c3ccoc3)nc3ccccc23)c(OC)c1 6.96%

Molecular target: Glucocorticoid receptor (Homo sapiens) (UniProt P04150)
Assay: GR-GFP Redistribution (AID 450;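 active = compounds whose dose series gives a full or clear partial fitted curve of increased nuclear translocation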; note: potency is the fitted concentration of half-maximal effect)
Conditions: U2OS GR-GFP nuclear translocation, laser cytometry, 2 h

Chain of Glucocorticoid receptor (Homo sapiens) (P04150 whole entry, looked up): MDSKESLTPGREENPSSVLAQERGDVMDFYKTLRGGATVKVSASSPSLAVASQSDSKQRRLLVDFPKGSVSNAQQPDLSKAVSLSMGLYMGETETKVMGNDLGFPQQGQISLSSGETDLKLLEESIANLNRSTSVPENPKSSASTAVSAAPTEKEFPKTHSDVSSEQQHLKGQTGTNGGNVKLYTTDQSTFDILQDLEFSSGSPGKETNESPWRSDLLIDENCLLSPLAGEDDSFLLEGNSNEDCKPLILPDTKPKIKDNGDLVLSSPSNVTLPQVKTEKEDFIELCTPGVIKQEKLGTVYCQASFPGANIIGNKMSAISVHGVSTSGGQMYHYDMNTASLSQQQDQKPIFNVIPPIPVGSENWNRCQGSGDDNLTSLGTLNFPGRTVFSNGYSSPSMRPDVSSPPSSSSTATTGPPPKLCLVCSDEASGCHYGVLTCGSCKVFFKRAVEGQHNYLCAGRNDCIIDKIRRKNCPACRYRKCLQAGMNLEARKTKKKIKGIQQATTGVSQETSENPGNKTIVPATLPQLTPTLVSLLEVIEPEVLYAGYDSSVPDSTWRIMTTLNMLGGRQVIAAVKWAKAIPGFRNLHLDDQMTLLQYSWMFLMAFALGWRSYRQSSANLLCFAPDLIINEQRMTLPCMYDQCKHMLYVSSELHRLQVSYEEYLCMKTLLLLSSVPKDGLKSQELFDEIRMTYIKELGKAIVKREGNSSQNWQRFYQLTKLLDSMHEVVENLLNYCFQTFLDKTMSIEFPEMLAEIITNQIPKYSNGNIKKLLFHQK

Potency, inactive:
Cc1noc(C)c1-c1nc(N2CCOCC2)c2ccccc2n1 > 46 µM
CNc1nc(-c2ccccc2C(F)(F)F)nc2ccccc12 > 46 µM
COc1ccc(Oc2ncc3nc(-c4ccc(F)cc4)c(=O)n(C)c3n2)cc1 > 9.22 µM
Cc1cnc(CNc2ncnc3ccc(-c4ccccc4CN(C)C)cc23)cn1 > 46 µM
CS(=O)(=O)Nc1cccc(-c2nc(NCCN3CCOCC3)c3ccccc3n2)c1 > 46 µM
Cc1nc2cnc(N3CCNCC3)nc2n(CCC#N)c1=O > 9.22 µM
CC(=O)NCCNc1nc(-c2ccc(N(C)C)cc2)nc2ccccc12 > 46 µM
FC(F)(F)c1ccccc1-c1nccc(NCc2ccccc2)n1 > 46 µM
Cc1cnc(CNc2nc(-c3ccc(N(C)C)cc3)nc3ccccc23)cn1 > 46 µM
Cn1cc(C(F)(F)F)nc1-c1ccc(OC[C@@H](O)CNCCOc2ccc(O)c(C(N)=O)c2)cc1 > 46 µM
CN(C)c1ccc(-c2nc(N(C)C)c3ccccc3n2)cc1 > 46 µM
CC(=O)NCCNc1ncncc1-c1ccccc1C(F)(F)F > 46 µM
Cc1cnc(CNc2cc(-c3ccoc3)ncn2)cn1 > 46 µM
COCCNc1nc(-c2ccccc2C)nc2ccccc12 > 46 µM
Cc1cccc(CNc2ncnc3ccc(-c4c(C)noc4C)cc23)c1 > 46 µM
COc1ccc2[nH]cc(CCNc3ccnc(-c4cccc(NS(C)(=O)=O)c4)n3)c2c1 > 46 µM
COc1ccc(CNc2cc(-c3ccccc3CN(C)C)ncn2)c(OC)c1 > 46 µM
COc1ccc(CNc2nc(-c3ccoc3)nc3ccccc23)c(OC)c1 > 46 µM
